Measurements taken from the antibiotic and cytotoxicity screens of Wong et al. (2023).
The whole screen tested about 39,000 compounds, of which about 1,500 (3.8%) were called active. The list comes from a sample in which actives are over-represented; it also holds similar structures and randomly drawn compounds.

These compounds were tested on HSkMC (human skeletal muscle cells) (assay: cytotoxicity call (relative viability < 0.9)). Settings: 10 µM.

Compound	cytotoxicity call
COc1ccc(S(=O)(=O)Nc2ccc3c(c2)C(=O)N([C@H](C)CO)C[C@@H](C)[C@H](CN(C)Cc2ccc(Cl)c(Cl)c2)OCCCC[C@H](C)O3)cc1	active
CC(C)NC(=O)N(C)C[C@H]1Oc2cc(-c3ccccc3F)ccc2S(=O)(=O)N([C@H](C)CO)C[C@H]1C	inactive
COc1cccc(NC(=O)N[C@@H]2C=C[C@@H](CC(=O)N3CCN(C)CC3)O[C@H]2CO)c1	inactive
CS(=O)(=O)O.Oc1ccc(C2CNCCc3c2cc(O)c(O)c3Cl)cc1 (stereo unspecified)	inactive
C[C@@H]1CN([C@@H](C)CO)C(=O)c2cc(NS(=O)(=O)c3ccc(Cl)cc3)ccc2O[C@@H](C)CCCCO[C@H]1CN(C)C(=O)Cc1ccccc1	inactive
Nc1ccn([C@H]2O[C@@H](CO)[C@@H](O)[C@@H]2O)c(=O)n1	inactive
C[C@@H]1CCCCO[C@@H](CN(C)Cc2ccc(C(=O)Nc3ccccc3N)cc2)[C@@H](C)CN([C@H](C)CO)C(=O)c2cc(NC(=O)Nc3ccc4c(c3)OCO4)ccc2O1	inactive
C[C@H]1CCCCO[C@H](CN(C)Cc2ccc(Cl)c(Cl)c2)[C@@H](C)CN([C@@H](C)CO)C(=O)c2cc(NC(=O)Nc3ccccc3)ccc2O1	inactive
CN1C(=O)c2cc(NS(C)(=O)=O)ccc2OC[C@H]2O[C@@H](CC(=O)N3CCOCC3)CC[C@@H]21	inactive
Cc1ccc(S(=O)(=O)Nc2ccc3c(c2)C(=O)N([C@@H](C)CO)C[C@H](C)[C@H](CN(C)Cc2ccc(C(=O)O)cc2)OCCCC[C@H](C)O3)cc1	inactive
COc1ccc2c3c([nH]c2c1)[C@@H](CO)N(CC1CCCCC1)C[C@]13CN(C1)C(=O)Nc1cccc(c1)F	inactive
CNc1ccc(-c2nc(N3CCOCC3)c3sc(CN(C)c4ncc(C(=O)NO)cn4)cc3n2)cn1	active
C[C@@H]1CN([C@@H](C)CO)C(=O)c2cc(NC(=O)Nc3cccc4ccccc34)ccc2O[C@@H](C)CCCCO[C@H]1CN(C)Cc1ccc2c(c1)OCO2	active
COC(=O)C[C@](O)(CCCC(C)(C)O)C(=O)O[C@@H]1C(OC)=C[C@]23CCCN2CCc2cc4c(cc2[C@H]13)OCO4	active
C[C@@H]1CCCCO[C@@H](CN(C)S(=O)(=O)c2cccs2)[C@@H](C)CN([C@H](C)CO)C(=O)c2cc(NC(=O)Nc3ccc(C(F)(F)F)cc3)ccc2O1	inactive
COc1ccc(S(=O)(=O)N(C)C[C@H]2Oc3ccc(NC(=O)Cn4cnnn4)cc3CC(=O)N([C@H](C)CO)C[C@@H]2C)cc1	inactive
C[C@@H]1CN([C@@H](C)CO)C(=O)c2cc(NC(=O)Nc3cccc4ccccc34)ccc2O[C@@H](C)CCCCO[C@@H]1CN(C)C(=O)C1CCCCC1	active
COc1ccc2c3c([nH]c2c1)[C@@H](CO)N(C[C@]13CCN(CC1)CC1CCCCC1)C(=O)Nc1c(noc1C)C	inactive
COc1ccc(NC(=O)Nc2cccc3c2O[C@@H](CN(C)C(=O)Nc2ccc(C(F)(F)F)cc2)[C@H](C)CN([C@H](C)CO)C3=O)cc1	inactive
C[C@@H]1CN([C@@H](C)CO)C(=O)Cc2cc(NC(=O)Nc3ccccc3)ccc2O[C@H]1CN(C)Cc1ccc(-c2ccccc2)cc1	inactive
COc1ccc(NC(=O)Nc2ccc3c(c2)C(=O)N([C@@H](C)CO)C[C@H](C)[C@@H](CN(C)Cc2ccc(C(F)(F)F)cc2)OCCCC[C@@H](C)O3)cc1	inactive
Cc1ccc(S(=O)(=O)Nc2ccc3c(c2)C(=O)N([C@H](C)CO)C[C@H](C)[C@H](CN(C)S(C)(=O)=O)O3)cc1	inactive
COc1ccc(S(=O)(=O)Nc2ccc3c(c2)C(=O)N([C@@H](C)CO)C[C@@H](C)[C@@H](CN(C)S(C)(=O)=O)O3)cc1	inactive
COc1ccc(NC(=O)Nc2ccc3c(c2)C(=O)N([C@@H](C)CO)C[C@@H](C)[C@@H](CN(C)Cc2ccc(-c4ccccc4)cc2)O3)cc1	inactive
C[C@H](CO)N1C[C@H](C)[C@H](CN(C)Cc2ccncc2)Oc2ccc(NC(=O)Nc3ccc(C(F)(F)F)cc3)cc2CC1=O	inactive

Compound	cytotoxicity call
COc1ccc2[nH]c3c(-c4cccc5ccccc45)nccc3c2c1	active
CS(=O)(=O)N1[C@@H]2c3ccc(-c4ccc(F)cc4)c(=O)n3C[C@@H]2[C@@H](CO)[C@@H]1C(=O)O	inactive
Nc1ccn([C@@H]2O[C@H](CO)[C@@H](O)[C@H]2O)c(=O)n1	inactive
Cc1cc(N)n(-c2nc(=O)c(C)c(C)[nH]2)n1	inactive
Cc1cc(C(=O)Nc2cccc3c2O[C@H](CN(C)S(=O)(=O)c2cccs2)[C@H](C)CN([C@H](C)CO)C3=O)n(C)n1	inactive
C[C@@H]1CN([C@@H](C)CO)C(=O)c2cccc(NC(=O)c3ccc(-c4nccs4)cc3)c2O[C@@H]1CN(C)Cc1ccccc1	inactive
C[C@H](CO)N1C[C@H](C)[C@@H](CN(C)Cc2ccc(Cl)c(Cl)c2)Oc2ccc(NS(=O)(=O)c3ccc(Cl)cc3)cc2C1=O	active
C[C@@H]1CN([C@H](C)CO)C(=O)c2cc(NS(=O)(=O)c3ccc(Cl)cc3)ccc2O[C@@H]1CN(C)Cc1ccc(Cl)c(Cl)c1	active
C[C@H](CO)N1C[C@H](C)[C@@H](CN(C)Cc2ccc(C(=O)O)cc2)Oc2c(NC(=O)Nc3cccc4ccccc34)cccc2C1=O	inactive
C[C@@H]1CN([C@H](C)CO)S(=O)(=O)c2ccc(-c3cncnc3)cc2O[C@H]1CN(C)C(=O)c1cccc(F)c1	inactive
Cc1ccc(S(=O)(=O)Nc2ccc3c(c2)C(=O)N([C@H](C)CO)C[C@H](C)[C@H](CN(C)S(C)(=O)=O)OCCCC[C@@H](C)O3)cc1	inactive
C[C@H](CO)N1C[C@H](C)[C@@H](CN(C)C(=O)Nc2cccc3ccccc23)Oc2ccc(NC(=O)Nc3cccc4ccccc34)cc2C1=O	inactive
C[C@@H]1CN([C@@H](C)CO)C(=O)c2cc(NC(=O)Nc3ccc(C(F)(F)F)cc3)ccc2O[C@@H]1CN(C)S(=O)(=O)c1ccc(F)cc1	inactive
OCc1ccccc1-n1cncn1	inactive
O=C(C[C@@H]1CC[C@H]2[C@@H](COC[C@@H](O)CN2C(=O)Nc2cccc(F)c2)O1)NCCCN1CCOCC1	inactive
CC(C)NC(=O)N(C)C[C@@H]1Oc2ccc(NS(=O)(=O)c3cccs3)cc2CC(=O)N([C@@H](C)CO)C[C@H]1C	inactive
CCc1cccc(NC(=O)O[C@H]2[C@H](OC(=O)Nc3ccccc3-c3ccccc3)[C@H](OC(=O)Nc3ccccc3-c3ccccc3)[C@@H](OC)O[C@@H]2CO)c1	inactive
C[C@@H]1CN([C@H](C)CO)C(=O)CCCn2nncc2CO[C@@H]1CN(C)C(=O)Nc1cccc(Oc2ccccn2)c1	inactive
CNC(=O)C(=O)Nc1cc(Cl)ccc1C#N	inactive
COc1cc(N2CCC(O)CC2)ccc1Nc1cc(Nc2ccccc2S(=O)(=O)C(C)C)c2cc[nH]c2n1	inactive
COc1ccc(NC(=O)Nc2cccc3c2O[C@@H](CN(C)Cc2ccc(-c4ccccc4)cc2)[C@H](C)CN([C@@H](C)CO)C3=O)cc1	inactive
O=C(C[C@@H]1CC=CC[C@H](NC(=O)OCC2c3ccccc3-c3ccccc32)C(=O)O[C@H](c2ccccc2)CNC1=O)N[C@H](CO)Cc1ccccc1	active
C[C@@H]1CN([C@@H](C)CO)S(=O)(=O)c2ccc(C#CC(C)(C)O)cc2O[C@@H]1CN(C)Cc1ccc(F)cc1	inactive
C[C@@H]1CN([C@@H](C)CO)C(=O)Cc2cc(NS(=O)(=O)c3ccccc3)ccc2O[C@@H]1CN(C)Cc1ccc(C(=O)O)cc1	inactive
